Common to all, as to assay: DAPPL (digital affinity profiling via proximity ligation, sequencing); 10 mM Tris-HCl pH 7.5, 50 mM NaCl, 1 mM DTT, 4% glycerol, room temperature, 30 min; GST-TFs on glutathione beads, 16-mer random dsDNA library, 0.1% formaldehyde crosslink after washing; high values mean tight binding
One assay has as its target T1, FEV (Homo sapiens, UniProt Q99581 1-238).
T1 sequence: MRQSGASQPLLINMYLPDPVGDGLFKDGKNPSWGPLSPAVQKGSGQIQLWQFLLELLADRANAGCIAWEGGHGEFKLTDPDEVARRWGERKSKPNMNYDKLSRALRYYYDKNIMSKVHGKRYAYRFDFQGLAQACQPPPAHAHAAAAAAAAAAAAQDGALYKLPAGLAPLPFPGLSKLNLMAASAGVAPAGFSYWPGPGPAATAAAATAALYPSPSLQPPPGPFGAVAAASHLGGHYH
As to conditions: protein: recombinant; tags: N-terminal GST; dsDNA, one strand shown. An outline of the steps:
(§1)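 A tag-only sample was pooled with DNA-barcoded human transcription factors that had been expressed in yeast as GST fusions and captured on glutathione beads. The pools were incubated for 30 min at room temperature with 200 nmole of a random double-stranded 16-mer DNA library in Tris/NaCl/DTT/glycerol buffer, then washed, crosslinked with 0.1% formaldehyde, proximity-ligated (BsaI/T4 ligase, 1 h, 37 °C), PCR-amplified and sequenced on an Illumina NextSeq500. Binding signal is each hexamer's read frequency for a factor divided by its frequency for the tag-only sample.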

The target in the next assay is ETV5 (Homo sapiens, UniProt P41161 1-510). The note with it: protein: recombinant; tags: N-terminal GST; dsDNA, one strand shown. The method, boiled down:
as §1

A further assay deals with HSF1 (Homo sapiens, UniProt Q00613 1-529). As to conditions: protein: recombinant; tags: N-terminal GST; chain copies: 3; dsDNA, one strand shown. The method, boiled down:
as §1

Another assay deals with T2, SPIC (Homo sapiens, UniProt Q8N5J4 1-248).
T2 sequence: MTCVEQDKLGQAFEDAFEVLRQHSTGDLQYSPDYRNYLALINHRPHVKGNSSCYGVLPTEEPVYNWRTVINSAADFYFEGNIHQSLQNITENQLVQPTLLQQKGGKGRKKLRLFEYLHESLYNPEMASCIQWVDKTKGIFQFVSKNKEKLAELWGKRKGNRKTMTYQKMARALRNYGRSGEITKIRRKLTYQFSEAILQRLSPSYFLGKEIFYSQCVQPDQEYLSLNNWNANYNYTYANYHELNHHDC
The note with it: protein: recombinant; tags: N-terminal GST; dsDNA, one strand shown. An outline of the steps:
as §1

The target in the next assay is ELF4 (Homo sapiens, UniProt Q99607 1-663). As to conditions: protein: recombinant; tags: N-terminal GST; dsDNA, one strand shown. An outline of the steps: as §1
Sequence of ELF4 (Q99607 whole entry): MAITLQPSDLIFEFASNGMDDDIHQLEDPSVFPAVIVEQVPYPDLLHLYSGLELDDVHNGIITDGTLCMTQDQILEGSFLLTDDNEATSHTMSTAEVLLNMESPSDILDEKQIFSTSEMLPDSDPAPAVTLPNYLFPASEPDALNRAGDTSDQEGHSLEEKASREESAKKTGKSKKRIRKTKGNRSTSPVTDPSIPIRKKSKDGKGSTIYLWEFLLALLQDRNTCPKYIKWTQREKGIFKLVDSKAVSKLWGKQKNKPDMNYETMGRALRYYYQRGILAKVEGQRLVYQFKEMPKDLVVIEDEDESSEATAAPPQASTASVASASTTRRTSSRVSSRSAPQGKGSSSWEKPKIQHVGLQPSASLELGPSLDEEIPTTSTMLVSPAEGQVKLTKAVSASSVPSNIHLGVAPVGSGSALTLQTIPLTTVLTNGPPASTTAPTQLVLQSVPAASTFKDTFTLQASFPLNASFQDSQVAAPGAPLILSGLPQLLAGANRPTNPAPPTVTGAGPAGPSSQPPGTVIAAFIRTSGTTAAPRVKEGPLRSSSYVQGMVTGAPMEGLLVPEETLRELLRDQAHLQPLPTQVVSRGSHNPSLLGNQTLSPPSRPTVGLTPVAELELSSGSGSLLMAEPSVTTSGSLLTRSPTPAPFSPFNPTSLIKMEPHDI
The target of the next assay is T3, ELK4 (Homo sapiens, UniProt P28324-2 1-405).
T3 sequence: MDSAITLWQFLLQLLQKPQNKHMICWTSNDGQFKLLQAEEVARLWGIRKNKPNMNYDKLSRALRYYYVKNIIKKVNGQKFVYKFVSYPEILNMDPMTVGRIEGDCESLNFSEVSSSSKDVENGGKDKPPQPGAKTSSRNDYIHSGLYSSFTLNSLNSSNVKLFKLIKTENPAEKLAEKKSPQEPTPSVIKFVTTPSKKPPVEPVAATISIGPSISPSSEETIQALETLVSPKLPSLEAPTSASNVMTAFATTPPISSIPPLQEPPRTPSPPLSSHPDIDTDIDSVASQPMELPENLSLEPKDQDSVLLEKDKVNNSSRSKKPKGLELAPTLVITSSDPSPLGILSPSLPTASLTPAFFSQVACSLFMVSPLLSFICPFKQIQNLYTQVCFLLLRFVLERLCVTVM
The note with it: protein: recombinant; tags: N-terminal GST; dsDNA, one strand shown. The method, boiled down: as §1

A further assay deals with T4, ETV2 (Homo sapiens, UniProt O00321 1-342).
T4 sequence: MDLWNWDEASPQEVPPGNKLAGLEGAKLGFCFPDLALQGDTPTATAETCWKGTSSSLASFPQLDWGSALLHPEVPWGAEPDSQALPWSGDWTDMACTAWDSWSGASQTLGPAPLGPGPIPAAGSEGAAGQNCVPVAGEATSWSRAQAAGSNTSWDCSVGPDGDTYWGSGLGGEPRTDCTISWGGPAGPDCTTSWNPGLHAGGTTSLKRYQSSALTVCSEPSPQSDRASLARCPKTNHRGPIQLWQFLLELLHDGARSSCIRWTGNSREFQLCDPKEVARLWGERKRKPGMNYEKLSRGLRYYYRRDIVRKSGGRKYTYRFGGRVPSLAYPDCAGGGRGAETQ
As to conditions: protein: recombinant; tags: N-terminal GST; dsDNA, one strand shown. The method, boiled down:
as §1

A further assay has as its target T5, ELF3 (Homo sapiens, UniProt P78545 1-371).
T5 sequence: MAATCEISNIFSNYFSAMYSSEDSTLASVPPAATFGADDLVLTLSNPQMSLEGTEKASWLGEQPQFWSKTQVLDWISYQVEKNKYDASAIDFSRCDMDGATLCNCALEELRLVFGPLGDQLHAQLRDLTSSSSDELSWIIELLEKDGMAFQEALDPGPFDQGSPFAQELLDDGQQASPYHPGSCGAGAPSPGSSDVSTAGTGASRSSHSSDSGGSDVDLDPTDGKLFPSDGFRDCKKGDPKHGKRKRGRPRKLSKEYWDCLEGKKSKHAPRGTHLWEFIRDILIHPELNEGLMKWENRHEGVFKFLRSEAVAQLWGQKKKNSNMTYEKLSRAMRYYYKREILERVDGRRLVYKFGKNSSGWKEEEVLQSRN
As to conditions: protein: recombinant; tags: N-terminal GST; dsDNA, one strand shown. The method, boiled down: as §1

Another assay has as its target CRX (Homo sapiens, UniProt O43186 1-299). As to conditions: protein: recombinant; tags: N-terminal GST; dsDNA, one strand shown. An outline of the steps:
as §1

Another assay deals with ETV1 (Homo sapiens, UniProt P50549 1-477). The note with it: protein: recombinant; tags: N-terminal GST; dsDNA, one strand shown. An outline of the steps: as §1
Sequence of ETV1 (P50549 whole entry): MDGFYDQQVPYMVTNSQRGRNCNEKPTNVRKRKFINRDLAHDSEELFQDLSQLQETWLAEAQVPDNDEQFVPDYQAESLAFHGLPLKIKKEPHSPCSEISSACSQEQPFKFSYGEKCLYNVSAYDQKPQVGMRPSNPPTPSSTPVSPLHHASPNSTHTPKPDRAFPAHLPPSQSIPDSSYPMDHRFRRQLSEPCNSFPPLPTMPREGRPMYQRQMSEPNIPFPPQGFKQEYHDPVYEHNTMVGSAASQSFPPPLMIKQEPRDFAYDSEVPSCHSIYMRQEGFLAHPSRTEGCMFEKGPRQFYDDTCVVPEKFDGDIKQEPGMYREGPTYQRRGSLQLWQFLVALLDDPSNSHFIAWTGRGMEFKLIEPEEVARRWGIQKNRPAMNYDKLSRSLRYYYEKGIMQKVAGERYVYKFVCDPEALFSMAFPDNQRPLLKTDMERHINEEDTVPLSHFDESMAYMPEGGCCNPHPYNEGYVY
The target of another assay is T6, ERF (Homo sapiens, UniProt P50548 1-548).
T6 sequence: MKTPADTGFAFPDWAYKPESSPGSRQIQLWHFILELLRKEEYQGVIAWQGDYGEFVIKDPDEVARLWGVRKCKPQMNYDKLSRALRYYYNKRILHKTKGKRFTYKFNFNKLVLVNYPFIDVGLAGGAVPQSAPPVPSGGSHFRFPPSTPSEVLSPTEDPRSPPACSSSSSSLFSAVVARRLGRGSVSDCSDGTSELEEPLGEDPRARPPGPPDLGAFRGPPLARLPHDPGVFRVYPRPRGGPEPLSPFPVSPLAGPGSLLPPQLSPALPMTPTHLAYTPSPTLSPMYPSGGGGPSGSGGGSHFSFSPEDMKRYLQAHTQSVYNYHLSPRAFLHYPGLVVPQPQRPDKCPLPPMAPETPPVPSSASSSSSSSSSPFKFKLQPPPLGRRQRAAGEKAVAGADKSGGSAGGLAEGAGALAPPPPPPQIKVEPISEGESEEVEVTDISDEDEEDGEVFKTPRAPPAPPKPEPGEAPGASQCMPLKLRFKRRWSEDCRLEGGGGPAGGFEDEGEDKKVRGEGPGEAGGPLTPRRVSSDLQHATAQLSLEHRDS
The note with it: protein: recombinant; tags: N-terminal GST; dsDNA, one strand shown. An outline of the steps:
as §1

Another assay has as its target T7, ETV3L (Homo sapiens, UniProt Q6ZN32 1-361).
T7 sequence: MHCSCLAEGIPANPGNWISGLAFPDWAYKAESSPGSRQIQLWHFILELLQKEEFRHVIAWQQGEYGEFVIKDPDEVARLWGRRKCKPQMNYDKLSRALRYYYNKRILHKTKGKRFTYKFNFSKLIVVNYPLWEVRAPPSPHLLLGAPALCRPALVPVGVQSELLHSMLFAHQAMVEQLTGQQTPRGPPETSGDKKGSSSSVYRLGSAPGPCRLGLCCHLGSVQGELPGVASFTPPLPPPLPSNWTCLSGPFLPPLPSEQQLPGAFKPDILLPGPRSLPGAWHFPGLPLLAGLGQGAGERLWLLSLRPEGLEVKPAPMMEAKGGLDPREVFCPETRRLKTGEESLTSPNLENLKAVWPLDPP
The note with it: protein: recombinant; tags: N-terminal GST; dsDNA, one strand shown. An outline of the steps:
as §1

A further assay addresses T8, ETS2 (Homo sapiens, UniProt P15036 1-469).
T8 sequence: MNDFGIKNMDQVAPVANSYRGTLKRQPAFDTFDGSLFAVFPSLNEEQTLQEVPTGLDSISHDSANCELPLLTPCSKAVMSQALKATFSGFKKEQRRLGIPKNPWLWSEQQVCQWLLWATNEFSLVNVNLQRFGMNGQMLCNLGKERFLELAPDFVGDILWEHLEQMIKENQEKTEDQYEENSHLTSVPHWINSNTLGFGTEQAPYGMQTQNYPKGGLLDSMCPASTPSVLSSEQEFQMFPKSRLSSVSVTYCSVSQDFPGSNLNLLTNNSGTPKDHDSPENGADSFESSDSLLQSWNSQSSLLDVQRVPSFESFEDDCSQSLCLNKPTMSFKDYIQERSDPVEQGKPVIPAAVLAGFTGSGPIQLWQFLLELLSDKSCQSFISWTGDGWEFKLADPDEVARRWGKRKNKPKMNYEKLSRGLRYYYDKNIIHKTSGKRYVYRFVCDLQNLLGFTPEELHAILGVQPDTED
The note with it: protein: recombinant; tags: N-terminal GST; dsDNA, one strand shown. The method, boiled down: as §1

The target of another assay is T9, SPDEF (Homo sapiens, UniProt O95238 1-335).
T9 sequence: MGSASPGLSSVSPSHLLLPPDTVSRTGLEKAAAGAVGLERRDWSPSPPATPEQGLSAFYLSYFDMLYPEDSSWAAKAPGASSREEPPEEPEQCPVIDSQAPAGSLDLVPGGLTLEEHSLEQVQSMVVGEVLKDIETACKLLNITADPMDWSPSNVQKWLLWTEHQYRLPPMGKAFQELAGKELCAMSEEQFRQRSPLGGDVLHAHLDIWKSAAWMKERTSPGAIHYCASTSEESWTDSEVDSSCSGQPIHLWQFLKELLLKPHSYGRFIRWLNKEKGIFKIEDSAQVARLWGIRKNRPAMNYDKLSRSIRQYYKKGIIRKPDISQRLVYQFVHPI
As to conditions: protein: recombinant; tags: N-terminal GST; dsDNA, one strand shown. The method, boiled down: as §1

The next assay addresses T10, ETV7 (Homo sapiens, UniProt Q9Y603 1-341).
T10 sequence: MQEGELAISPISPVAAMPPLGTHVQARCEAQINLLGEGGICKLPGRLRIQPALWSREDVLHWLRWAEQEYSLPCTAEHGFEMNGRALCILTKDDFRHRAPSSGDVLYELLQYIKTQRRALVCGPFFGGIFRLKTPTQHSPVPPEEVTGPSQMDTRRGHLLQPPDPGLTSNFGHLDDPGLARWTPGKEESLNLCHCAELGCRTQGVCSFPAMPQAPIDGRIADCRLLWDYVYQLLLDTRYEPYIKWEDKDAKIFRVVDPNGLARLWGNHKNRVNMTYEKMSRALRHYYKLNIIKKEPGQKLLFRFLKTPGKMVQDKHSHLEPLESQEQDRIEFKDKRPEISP
The note with it: protein: recombinant; tags: N-terminal GST; dsDNA, one strand shown. The method, boiled down:
as §1

The target in the next assay is T11, ELF5 (Homo sapiens, UniProt Q9UKW6-2 1-255).
T11 sequence: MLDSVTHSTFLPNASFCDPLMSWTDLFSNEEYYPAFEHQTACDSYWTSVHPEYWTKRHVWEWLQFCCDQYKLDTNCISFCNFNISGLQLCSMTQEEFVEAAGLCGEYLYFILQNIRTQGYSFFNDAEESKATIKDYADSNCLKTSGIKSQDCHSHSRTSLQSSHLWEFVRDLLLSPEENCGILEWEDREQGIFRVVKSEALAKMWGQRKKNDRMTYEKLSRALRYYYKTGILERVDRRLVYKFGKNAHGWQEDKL
The note with it: protein: recombinant; tags: N-terminal GST; dsDNA, one strand shown. An outline of the steps: as §1

The target of a further assay is T12, ETV3 (Homo sapiens, UniProt P41162-2 1-143).
T12 sequence: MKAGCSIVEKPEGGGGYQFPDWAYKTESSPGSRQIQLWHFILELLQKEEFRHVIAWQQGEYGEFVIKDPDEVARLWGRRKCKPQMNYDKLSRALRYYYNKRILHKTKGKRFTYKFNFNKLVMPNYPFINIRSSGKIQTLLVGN
As to conditions: protein: recombinant; tags: N-terminal GST; dsDNA, one strand shown. The method, boiled down:
as §1

The target of a further assay is ETV6 (Homo sapiens, UniProt P41212 1-452). The note with it: protein: recombinant; tags: N-terminal GST; dsDNA, one strand shown. The method, boiled down:
as §1

Sequence of CRX (O43186 whole entry): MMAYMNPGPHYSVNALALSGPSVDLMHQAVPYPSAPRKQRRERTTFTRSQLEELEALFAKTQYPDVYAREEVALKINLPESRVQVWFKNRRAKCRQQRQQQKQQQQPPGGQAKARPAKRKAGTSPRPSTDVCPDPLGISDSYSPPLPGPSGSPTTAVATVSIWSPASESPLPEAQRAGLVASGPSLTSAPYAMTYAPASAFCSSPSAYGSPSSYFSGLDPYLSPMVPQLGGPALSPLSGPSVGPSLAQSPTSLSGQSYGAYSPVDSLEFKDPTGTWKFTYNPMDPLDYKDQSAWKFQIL
Sequence of ETV5 (P41161 whole entry): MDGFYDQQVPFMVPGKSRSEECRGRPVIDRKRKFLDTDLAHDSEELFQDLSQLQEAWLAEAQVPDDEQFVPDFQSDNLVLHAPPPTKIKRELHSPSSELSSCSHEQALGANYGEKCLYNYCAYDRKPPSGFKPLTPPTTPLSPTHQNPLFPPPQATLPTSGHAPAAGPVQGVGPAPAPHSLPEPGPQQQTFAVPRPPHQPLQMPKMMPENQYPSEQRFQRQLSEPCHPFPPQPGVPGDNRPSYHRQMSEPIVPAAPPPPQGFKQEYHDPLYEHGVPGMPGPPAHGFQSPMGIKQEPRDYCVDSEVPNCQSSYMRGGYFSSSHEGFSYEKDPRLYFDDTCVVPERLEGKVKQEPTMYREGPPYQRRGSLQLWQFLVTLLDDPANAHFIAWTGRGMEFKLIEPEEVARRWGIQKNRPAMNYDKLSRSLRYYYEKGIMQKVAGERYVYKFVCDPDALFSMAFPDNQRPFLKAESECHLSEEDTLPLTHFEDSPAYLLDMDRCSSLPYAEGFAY
Sequence of HSF1 (Q00613 whole entry): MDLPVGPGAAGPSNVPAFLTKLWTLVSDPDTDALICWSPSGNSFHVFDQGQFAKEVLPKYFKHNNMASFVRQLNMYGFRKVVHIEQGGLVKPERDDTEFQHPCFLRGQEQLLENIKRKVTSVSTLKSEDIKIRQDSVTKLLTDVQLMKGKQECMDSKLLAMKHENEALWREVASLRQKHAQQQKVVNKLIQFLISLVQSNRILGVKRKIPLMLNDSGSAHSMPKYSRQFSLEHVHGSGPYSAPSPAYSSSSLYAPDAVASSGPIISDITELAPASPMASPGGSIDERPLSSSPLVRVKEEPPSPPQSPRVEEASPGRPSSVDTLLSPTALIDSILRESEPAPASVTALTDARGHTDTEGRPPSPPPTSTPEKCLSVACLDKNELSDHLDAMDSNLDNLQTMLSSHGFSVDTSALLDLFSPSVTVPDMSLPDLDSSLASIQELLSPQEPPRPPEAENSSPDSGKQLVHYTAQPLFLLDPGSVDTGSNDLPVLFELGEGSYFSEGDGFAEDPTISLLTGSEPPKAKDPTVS
Sequence of ETV6 (P41212 whole entry): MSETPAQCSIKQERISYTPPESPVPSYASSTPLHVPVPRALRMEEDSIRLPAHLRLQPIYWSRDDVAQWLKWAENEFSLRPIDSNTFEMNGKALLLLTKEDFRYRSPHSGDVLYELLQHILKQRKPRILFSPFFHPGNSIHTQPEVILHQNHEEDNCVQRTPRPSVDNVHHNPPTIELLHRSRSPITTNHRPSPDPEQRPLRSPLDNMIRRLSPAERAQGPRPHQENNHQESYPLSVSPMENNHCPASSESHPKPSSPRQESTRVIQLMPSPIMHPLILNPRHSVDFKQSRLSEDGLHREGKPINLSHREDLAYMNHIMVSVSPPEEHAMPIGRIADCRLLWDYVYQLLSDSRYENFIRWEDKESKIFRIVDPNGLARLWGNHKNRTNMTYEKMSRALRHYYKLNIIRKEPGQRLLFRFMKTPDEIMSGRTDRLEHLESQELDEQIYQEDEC

As for TGTTGC, the binding signal with FEV is 1.25 fold enrichment (6-mer frequency, TF over GST control); in the assay with ETV5, 1.35 fold enrichment (6-mer frequency, TF over GST control); with HSF1 it was 1.02 fold enrichment (6-mer frequency, TF over GST control); with SPIC, 1.17 fold enrichment (6-mer frequency, TF over GST control); in the assay with ELF4, 1.34 fold enrichment (6-mer frequency, TF over GST control); in the assay with ELK4, 1.37 fold enrichment (6-mer frequency, TF over GST control). Besides, the binding signal with ETV2 was 1.15 fold enrichment (6-mer frequency, TF over GST control); with ELF3, 1.28 fold enrichment (6-mer frequency, TF over GST control); in the assay with CRX, 1.08 fold enrichment (6-mer frequency, TF over GST control); with ETV1, 1.4 fold enrichment (6-mer frequency, TF over GST control); with ERF, 1.46 fold enrichment (6-mer frequency, TF over GST control); in the assay with ETV3L it was 1.37 fold enrichment (6-mer frequency, TF over GST control). Further, the binding signal in the assay with ETS2 was 1.3 fold enrichment (6-mer frequency, TF over GST control); in the assay with SPDEF it was 1.33 fold enrichment (6-mer frequency, TF over GST control); in the assay with ETV7, 1.27 fold enrichment (6-mer frequency, TF over GST control); with ELF5, 1.3 fold enrichment (6-mer frequency, TF over GST control); in the assay with ETV3 it was 1.56 fold enrichment (6-mer frequency, TF over GST control); with ETV6, 1.33 fold enrichment (6-mer frequency, TF over GST control).

(Values after article PMC7862700, “An all-to-all approach to the identification of sequence-specific readers for epigenetic DNA modifications on cytosine”.)
